Experimental data taken from PubChem BioAssay AID651814 (National Center for Advancing Translational Sciences (NCATS), 2012).
In all, about 2,100 compounds went through this assay and about 590 (28%) were called active. Inconclusive results (about 42%) are left out. Calls come from the whole dose curve; as a rule, active = well fitted inhibition curve with a large enough effect; inconclusive = small, poorly fitted or top-dose-only effect; inactive = flat fitted curve, though single readings scatter. Some of the results follow.

What follows are compounds tested against DNA dC->dU-editing enzyme APOBEC-3F (Homo sapiens) (UniProt Q8IUX4) (assay: qHTS for inhibitors of Vif-A3F interactions: Cherry picks). Conditions: HeLa A3F-eYFP + Vif (tagged APOBEC3F with the HIV-1 protein that degrades it), eYFP fluorescence, 24 h.
Method in brief: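 HeLa cells stably expressing A3F-eYFP plus Vif, cultured overnight, then exposed to compounds at several concentrations for 24 h at 37 deg C. Reduced Vif-driven degradation read as rising eYFP fluorescence (488 nm ex/500-530 nm em) by laser-scanning cytometry; MG132 as positive control.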
Note: nearly all actives have a fitted effect of over 70% in size.
Potency is the fitted concentration of half-maximal effect.
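Throughout, for max response: % of control where 0% means no effect; active compounds raise eYFP fluorescence by blocking Vif-driven A3F loss.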

Sequence of DNA dC->dU-editing enzyme APOBEC-3F (Homo sapiens) (Q8IUX4 whole entry, looked up): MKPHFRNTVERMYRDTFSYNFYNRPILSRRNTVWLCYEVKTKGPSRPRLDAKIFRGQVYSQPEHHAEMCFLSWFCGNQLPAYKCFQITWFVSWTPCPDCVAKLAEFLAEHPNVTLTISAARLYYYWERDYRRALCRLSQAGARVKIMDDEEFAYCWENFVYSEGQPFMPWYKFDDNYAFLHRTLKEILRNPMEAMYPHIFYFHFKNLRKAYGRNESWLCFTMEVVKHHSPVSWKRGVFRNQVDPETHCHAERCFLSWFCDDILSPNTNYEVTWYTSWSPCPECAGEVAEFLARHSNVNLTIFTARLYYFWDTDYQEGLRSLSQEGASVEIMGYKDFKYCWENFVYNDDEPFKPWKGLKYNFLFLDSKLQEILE

Structure (SMILES) | Potency | max response
O=C(NCc1ccccc1C(F)(F)F)c1cccc2c1C(=O)c1ccc(N3CCC(N4CCCCC4)CC3)cc1S2(=O)=O | 16.4 µM (active) | 
O=[N+]([O-])c1cc(O)c2ncccc2c1 |  | -7.28% (inactive)
CCCOc1ccc(C(=O)Nc2cccc(NC(=O)c3ccc(Cl)cc3Cl)c2)cc1 | 16.4 µM (active) | 
Cc1ccc(S(=O)(=O)CCSc2nc(C)cc(C(F)(F)F)c2C#N)cc1 | 15.8 µM (active) | 
COc1ccc(C)cc1NCc1cc(=O)oc2cc(-c3ccccc3)c(O)cc12 |  | -18.7% (inactive)
Cc1ccc(Cc2c(C3CCCCC3)nc3ccc(C)cn23)cc1 |  | -5.74% (inactive)
CC(/C=C/c1ccc(N(C)C)cc1)=N\N=C(/N)SC1CC(=O)N(c2ccc(C(=O)O)cc2)C1=O (stereo not drawn) |  | -20.3% (inactive)
O=C(O)c1ccc(N/N=C/C(Br)=C/c2ccccc2)cc1 |  | -18.2% (inactive)
COc1ccc2nc3ccccc3nc2c1NC(=O)c1ccc(Br)cc1 | 18.4 µM (active) | 
COc1ccccc1/C=N/NC(=S)Nc1cccnc1 |  | -4.95% (inactive)
O=C1OC(/C(=C\Nc2cc(Cl)ccc2O)[N+](=O)[O-])c2ccccc21 (stereo not drawn) |  | -13.5% (inactive)
CCN(CC)c1ccc2c(c1)oc(=O)c1c(Cl)cc(=O)oc12 | 20.6 µM (active) | 
CN(C)c1ccc(/C=C2\Oc3ccc(C#Cc4cccc(N)c4)cc3C2=O)cc1 | 12.5 µM (active) | 
COc1ccccc1N1C(=O)c2cccc3c(C(=O)O)ccc(c23)C1=O |  | 1.5% (inactive)
Nc1ccc2nc(-c3ccccc3)c(-c3ccccc3)nc2c1 |  | -17.1% (inactive)
O=C(N/N=C/c1c(O)n(-c2ccc(Cl)cn2)c(=O)c2ccccc12)c1ccncc1 |  | -9.07% (inactive)
Cc1ccc(N=C2NC(=O)/C(=C/c3cn(C)c4ccccc34)S2)cc1C | 17.7 µM (active) | 
COc1ccc(OC)c(NC(=O)Cn2cnc3onc(-c4ccc(Cl)cc4)c3c2=O)c1 |  | -18% (inactive)
CN(C)c1ccc(/C=C/c2ccnc3ccccc23)cc1 | 13 µM (active) | 
CC1(C)CCN2CCC(C)(C)c3c(O)ccc1c32 | 14 µM (active) | 

Structure (SMILES) | Potency | max response
O=c1[nH]c2ccccc2nc1/C=C/c1ccc(F)cc1 | 14 µM (active) | 
CCN(CC)c1ccc2cc(-c3nc4sc5c(c4c(=O)[nH]3)CCC(C(C)(C)C)C5)c(=O)oc2c1 (stereo not drawn) |  | 13.2% (inactive)
Cc1ccc(NC(=O)c2ccc(NCC3CCCO3)c([N+](=O)[O-])c2)cc1Cl (stereo not drawn) | 20.6 µM (active) | 
O=C(NCc1cccc(F)c1)c1cccc2c1C(=O)c1ccc(N3CCCC3)cc1S2(=O)=O | 14 µM (active) | 
Cc1ccc(Nc2nc(-c3cccnc3)nc3ccccc23)cc1 |  | -12.4% (inactive)
COc1ccc(-c2csc(-c3ccc(O)cc3)n2)cc1 |  | -24.3% (inactive)
COc1ccc(-c2nc3cnccn3c2NC2CCCCC2)cc1-c1cccc(Cl)c1 |  | -28.6% (inactive)
Cc1ccc(NC(=O)/C(C#N)=C\c2ccc(-c3ccc(Cl)cc3)o2)c(C)c1 | 7.31 µM (active) | 
O=S(=O)(Nc1nc2ccccc2nc1N1CCN(c2ccccc2)CC1)c1ccc(F)cc1 |  | -24.2% (inactive)
O=C(NCc1ccccc1)c1cccc2c1C(=O)c1ccc(/C=C/c3ccccc3)cc1S2(=O)=O | 16.4 µM (active) | 
Cc1cccc(CN2C(=O)N/C(=C/c3ccc(C)s3)C2=O)c1 | 9.94 µM (active) | 
CCCNc1c(F)c(F)c2c(C)c3ccccc3nc2c1F | 14 µM (active) | 
COc1cccc(CNCCSc2nnnn2C)c1OCc1ccc(F)cc1 |  | -0.625% (inactive)
COc1cc(OC)c(/C=C/c2ccc3ccccc3[n+]2C)c(OC)c1 | 5.17 µM (active) | 
CCOc1ccc(N/C=C/C(=O)c2cc(OC)c(OC)c(OC)c2)cc1 |  | -29.8% (inactive)
CCCOc1ccc(NC(=O)CC2C(=O)N(c3ccc(OCC)cc3)C(=S)N2C2CC2)cc1 (stereo not drawn) |  | -28% (inactive)
COc1ccc(/C=C2\C(=O)NC(=S)N2C(=O)c2ccc(F)cc2)cc1 | 13 µM (active) | 
COc1cc(/C=C2\COC/C(=C\c3ccc(O)c(OC)c3)C2=O)ccc1O | 14 µM (active) | 
COc1ccc(NC(=O)CSc2nc3c(oc4ccccc43)c(=O)n2Cc2ccco2)cc1Cl | 14.6 µM (active) | 
O=C(N=c1ccn(-c2nc3ccccc3nc2NS(=O)(=O)c2ccccc2)cc1)c1cccs1 |  | -18.4% (inactive)

Structure (SMILES) | Potency | max response
CCN(CC)c1ccc2c(c1)OC(N)=C(C#N)C2c1cccnc1 (stereo not drawn) | 17.7 µM (active) | 
CC(C)(C)c1ccc(Cn2c(=O)cnc3ccccc32)cc1 |  | -25.6% (inactive)
CCC(=O)NC(=S)Nc1cccc(Cl)c1N1CCCC1 |  | -0.93% (inactive)
CC[N+](C)(C)c1ccc(/C=C/c2ccncc2)cc1 | 4.11 µM (active) | 
CCCCn1c(N)c(N(CCC(C)C)C(=O)c2ccc([N+](=O)[O-])o2)c(=O)[nH]c1=O |  | 0.229% (inactive)
CN(C)c1ccc(/C=C/c2cc[n+](C)cc2)cc1 | 15.8 µM (active) | 
O=C(NCc1ccco1)c1cccc2c1C(=O)c1ccc(N3CCC(Cc4ccccc4)CC3)cc1S2(=O)=O | 23.1 µM (active) | 
Cn1cccc1/C=C1\CC(C(C)(C)C)C/C(=C\c2cccn2C)C1=O (stereo not drawn) | 4.11 µM (active) | 
O=C(N/N=C\C=C\c1ccc([N+](=O)[O-])o1)c1cccs1 | 12.5 µM (active) | 
CCOc1c(Cl)cc(/C=N/NC(N)=S)cc1OC |  | -28.8% (inactive)
Cc1ccc2c(c1)sc(-c1ccc(N(C)C)cc1)[n+]2C | 18.4 µM (active) | 
COc1ccc(Nc2nc(C)nc3sc4c(c23)CCC4)cc1O |  | -29.4% (inactive)
O=C(CSc1nc2ccccc2s1)c1cc2ccccc2o1 |  | -2.01% (inactive)
Cn1c(=S)c2[nH]c(SCCN3CCCC3)nc2n(C)c1=O |  | 0.53% (inactive)
COc1ccc(NC(=O)C2Cc3c(-c4ccc(NC(C)=O)cc4)ccnc3O2)cn1 (stereo not drawn) |  | -27.7% (inactive)
Cc1ccc(/C(C#N)=C\c2ccc(N3CCOCC3)o2)cc1 | 12.5 µM (active) | 
CCCN1CCc2c(sc(NC(=O)c3ccc(S(=O)(=O)N(C)c4ccccc4)cc3)c2C(N)=O)C1 | 20.6 µM (active) | 
CC1(C(=O)Nc2ccc3c(c2)OCO3)Cc2c(-c3ccccc3)ccnc2O1 (stereo not drawn) |  | -25.3% (inactive)
